Screen size: about 5,500 compounds; about 2,000 (36%) were called active. Inconclusive results (about 18%) are left out. Cut-off read from the data, not from the text of the source: active = normalized growth mostly below about 0.91 (no sharp cut-off); inconclusive = no clear call, values can overlap the other calls; inactive = mostly above about 0.92. Some of the results follow.
Experiment: chemical genetic growth profiling, strain panel (AID 1159580);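 note: tested at 20 µM; growth read once vehicle control cultures reached saturation at 30 °C; 1 = growth at the plate median or of vehicle wells; lower values mean less growth of the strain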
Conditions: growth OD

Measured: normalized growth

O=C(O)CN1C(=O)c2cccc3cccc(c23)C1=O
inactive: S. cerevisiae deletion strains, locus YJR043C, strain POL32, stronger effect = lower value 1.03 | S. cerevisiae deletion strains, locus YJR066W, strain TOR1, stronger effect = lower value 0.975 | S. cerevisiae deletion strains, locus YKL009W, strain mrt4, stronger effect = lower value 0.987 | S. cerevisiae deletion strains, locus YKL068W, stronger effect = lower value 0.991 | S. cerevisiae deletion strains, locus YKL085W, strain MDH1 (second series), stronger effect = lower value 0.978 | S. cerevisiae deletion strains, locus YKL085W, strain MDH1, stronger effect = lower value 0.978 | S. cerevisiae deletion strains, locus YKL160W, strain elf1, stronger effect = lower value 0.956 | S. cerevisiae deletion strains, locus YKL190W, strain CNB1, stronger effect = lower value 1 | S. cerevisiae deletion strains, locus YKR001C, strain vps1, stronger effect = lower value 1.01 | S. cerevisiae deletion strains, locus YKR026C, strain gcn3, stronger effect = lower value 0.996 | S. cerevisiae deletion strains, locus YKR091W, strain srl3, stronger effect = lower value 0.986 | S. cerevisiae deletion strains, locus YLL001W, strain dnm1, stronger effect = lower value 0.966 | S. cerevisiae deletion strains, locus YLL026W, stronger effect = lower value 0.996 | S. cerevisiae deletion strains, locus YLL041C, strain sdh2, stronger effect = lower value 0.983 | S. cerevisiae deletion strains, locus YLR027C, strain aat2, stronger effect = lower value 0.996 | S. cerevisiae deletion strains, locus YLR039C, strain RIC1, stronger effect = lower value 1 | S. cerevisiae deletion strains, locus YLR058C, strain SHM2, stronger effect = lower value 1 | S. cerevisiae deletion strains, locus YLR102C, strain apc9, stronger effect = lower value 0.986 | S. cerevisiae deletion strains, locus YLR113W, strain HOG1, stronger effect = lower value 0.935 | S. cerevisiae deletion strains, locus YLR221C, strain rsa3, stronger effect = lower value 0.977 | S. cerevisiae deletion strains, locus YLR258W, strain gsy2, stronger effect = lower value 0.988 | S. cerevisiae deletion strains, locus YLR262C, strain YPT6 (second series), stronger effect = lower value 0.947 | S. cerevisiae deletion strains, locus YLR262C, strain YPT6, stronger effect = lower value 0.985 | S. cerevisiae deletion strains, locus YLR268W, strain sec22, stronger effect = lower value 0.983 | S. cerevisiae deletion strains, locus YLR320W, strain mms22, stronger effect = lower value 0.944 | S. cerevisiae deletion strains, locus YLR330W, strain CHS5, stronger effect = lower value 0.989 | S. cerevisiae deletion strains, locus YLR342W, strain FKS1 (second series), stronger effect = lower value 1.02 | S. cerevisiae deletion strains, locus YLR342W, strain FKS1, stronger effect = lower value 0.978 | S. cerevisiae deletion strains, locus YLR357W, strain rsc2, stronger effect = lower value 0.965 | S. cerevisiae deletion strains, locus YLR370C, strain arc18, stronger effect = lower value 0.973 | S. cerevisiae deletion strains, locus YLR371W, strain rom2, stronger effect = lower value 0.989 | S. cerevisiae deletion strains, locus YLR384C, strain iki3, stronger effect = lower value 0.973 | S. cerevisiae deletion strains, locus YLR418C, strain cdc73, stronger effect = lower value 0.988 | S. cerevisiae deletion strains, locus YML016C, strain PPZ1, stronger effect = lower value 1 | S. cerevisiae deletion strains, locus YML032C, strain rad52, stronger effect = lower value 1 | S. cerevisiae deletion strains, locus YML120C, strain ndi1, stronger effect = lower value 0.958 | S. cerevisiae deletion strains, locus YML124C, strain tub3, stronger effect = lower value 0.999 | S. cerevisiae deletion strains, locus YMR058W, strain fet3, stronger effect = lower value 0.98 | S. cerevisiae deletion strains, locus YMR078C, strain ctf18, stronger effect = lower value 0.982 | S. cerevisiae deletion strains, locus YMR125W, strain sto1, stronger effect = lower value 0.979 | S. cerevisiae deletion strains, locus YMR129W, stronger effect = lower value 0.996 | S. cerevisiae deletion strains, locus YMR205C, strain PFK2, stronger effect = lower value 0.954 | S. cerevisiae deletion strains, locus YMR223W, strain ubp8, stronger effect = lower value 0.977 | S. cerevisiae deletion strains, locus YMR231W, strain pep5, stronger effect = lower value 0.992 | S. cerevisiae deletion strains, locus YMR307W, strain GAS1, stronger effect = lower value 1.01 | S. cerevisiae deletion strains, locus YNL067W, strain RPL9B, stronger effect = lower value 1.05 | S. cerevisiae deletion strains, locus YNL071W, strain lat1, stronger effect = lower value 0.933 | S. cerevisiae deletion strains, locus YNL153C, strain GIM3, stronger effect = lower value 1.08 | S. cerevisiae deletion strains, locus YNL183C, strain NPR1, stronger effect = lower value 0.953 | S. cerevisiae deletion strains, locus YNL209W, strain ssb2, stronger effect = lower value 0.986 | S. cerevisiae deletion strains, locus YNL233W, strain BNI4, stronger effect = lower value 1.03 | S. cerevisiae deletion strains, locus YNL248C, strain rpa49, stronger effect = lower value 0.969 | S. cerevisiae deletion strains, locus YNL250W, strain rad50, stronger effect = lower value 0.941 | S. cerevisiae deletion strains, locus YNL271C, strain bni1, stronger effect = lower value 0.998 | S. cerevisiae deletion strains, locus YNL298W, strain CLA4, stronger effect = lower value 0.984 | S. cerevisiae deletion strains, locus YNL307C, strain MCK1, stronger effect = lower value 0.994 | S. cerevisiae deletion strains, locus YNL322C, strain KRE1 (second series), stronger effect = lower value 0.987 | S. cerevisiae deletion strains, locus YNR049C, strain mso1, stronger effect = lower value 0.981 | S. cerevisiae deletion strains, locus YNR052C, strain pop2, stronger effect = lower value 0.969 | S. cerevisiae deletion strains, locus YOL006C, strain TOP1, stronger effect = lower value 1.08 | S. cerevisiae deletion strains, locus YOL012C, strain htz1 0.878 | S. cerevisiae deletion strains, locus YOL147C, strain pex11, stronger effect = lower value 0.988 | S. cerevisiae deletion strains, locus YOR001W, strain rrp6, stronger effect = lower value 0.974 | S. cerevisiae deletion strains, locus YOR061W, strain CKA2, stronger effect = lower value 1.01 | S. cerevisiae deletion strains, locus YOR069W, strain VPS5, stronger effect = lower value 0.998 | S. cerevisiae deletion strains, locus YOR070C, strain gyp1, stronger effect = lower value 0.99 | S. cerevisiae deletion strains, locus YOR080W, strain dia2, stronger effect = lower value 0.989 | S. cerevisiae deletion strains, locus YOR083W, strain WHI5, stronger effect = lower value 0.967 | S. cerevisiae deletion strains, locus YOR106W, strain vam3, stronger effect = lower value 0.955 | S. cerevisiae deletion strains, locus YOR136W, strain idh2, stronger effect = lower value 0.991 | S. cerevisiae deletion strains, locus YOR144C, strain elg1, stronger effect = lower value 0.987 | S. cerevisiae deletion strains, locus YOR184W, strain ser1, stronger effect = lower value 1.02 | S. cerevisiae deletion strains, locus YOR231W, strain MKK1, stronger effect = lower value 0.977 | S. cerevisiae deletion strains, locus YOR265W, strain rbl2, stronger effect = lower value 0.985 | S. cerevisiae deletion strains, locus YOR270C, strain vph1, stronger effect = lower value 0.876 | S. cerevisiae deletion strains, locus YOR290C, strain snf2, stronger effect = lower value 0.943 | S. cerevisiae deletion strains, locus YOR316C, strain cot1, stronger effect = lower value 0.992 | S. cerevisiae deletion strains, locus YPL051W, strain arl3, stronger effect = lower value 0.97 | S. cerevisiae deletion strains, locus YPL078C, strain atp4, stronger effect = lower value 0.976 | S. cerevisiae deletion strains, locus YPL106C, strain sse1, stronger effect = lower value 0.954 | S. cerevisiae deletion strains, locus YPL240C, strain hsp82, stronger effect = lower value 0.98 | S. cerevisiae deletion strains, locus YPL256C, strain CLN2, stronger effect = lower value 0.961 | S. cerevisiae deletion strains, locus YPR119W, strain clb2, stronger effect = lower value 0.987 | S. cerevisiae deletion strains, locus YPR141C, strain kar3, stronger effect = lower value 0.994 | S. cerevisiae deletion strains, locus YPR163C, strain tif3, stronger effect = lower value 0.99 | S. cerevisiae deletion strains, locus YPR167C, strain met16, stronger effect = lower value 0.986 | S. cerevisiae deletion strains, strain wtn01, stronger effect = lower value 0.976 | S. cerevisiae strains, strain wild type, stronger effect = lower value 1

Source: PubChem BioAssay AID1159580 (chemical genetic matrix, 2015)
